# Laboratory results from PMC5540273 (PLoS ONE, 2017).
# Read-outs that look alike come from different tables or passages of the source.
# Legend:
# [1] = test system: ZAK; details: concentration: 1 μM, replicates: in singlicate; n = 1
# [2] = test system: ZAP70; details: concentration: 1 μM, replicates: in singlicate; n = 1
# [3] = test system: T1, p38-alpha; details: n = 1
# T1 construct: gene MAPK14
# [4] = test system: T2, p38-beta; details: concentration: 1 μM, replicates: in singlicate; n = 1
# T2 construct: gene MAPK11
# [5] = test system: p38-delta; details: concentration: 1 μM, replicates: in singlicate; n = 1
# [6] = test system: T3, p38-gamma; details: concentration: 1 μM, replicates: in singlicate; n = 1
# T3 construct: gene MAPK12
# [7] = concentration: 1 μM, replicates: in singlicate
# 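Further: KINOMEscan kinase panel screen.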
Structure (SMILES),%Inh [1],%Inh [2],"%Inh [3, 7]",%Inh [4],%Inh [5],%Inh [6],%Inh ([3]; 1 µM)
Nc1ncnc2scc(-c3ccc(NC(=O)Cc4cc(F)ccc4F)cc3)c12.O=C(O)C(F)(F)F [SB-731254-M],4%,0%,0%,7%,0%,41%,–
Fc1cc(Cl)ccc1Nc1ccnc2cc(-c3ccc(CN4CCOCC4)o3)ccc12 [GW560109],50%,3%,28%,0%,25%,0%,–
Cc1cc(-c2ccnc(Nc3cccc(C#N)c3)n2)cc(C)c1O [GSK1440913],16%,2%,0%,0%,99.7%,91.6%,–
Cc1ccc(NC(=O)c2cccc(N3CCCCC3)c2)cc1-c1ccc(C(=O)NCC2CC2)cc1 [GSK1917008],33%,0%,99.9%,99.4%,46%,50%,–
Cc1cc(-c2c(-c3ccc(F)cc3)ncn2CCCN2CCOCC2)nc(N)n1 [SB-222517],13%,15%,22%,17%,0%,27%,–
O=C(Nc1n[nH]c2cc(-c3cccs3)ccc12)C1CC1 [SB-731284],22%,12%,0%,0%,0%,22%,–
Cc1ccc(-c2ccc3occ(-c4ccc(S(C)=O)cc4)c3c2)nn1 (stereo not drawn),0%,13%,0%,10%,0%,0%,–
O=C(Nc1n[nH]c2nc(-c3ccccc3)ccc12)C1CC1 [SB-708999],15%,19%,10%,29%,25%,2%,–
O=C(Nc1n[nH]c2nc(-c3cccc(O)c3)ccc12)C1CC1 [SB-711805],25%,23%,7%,18%,0%,12%,–
c1ccc(Oc2ccc(Nc3ccnc4cc(-c5ccc(CN6CCCCC6)o5)ccc34)cc2)nc1 [GW567143],66%,0%,0%,0%,0%,0%,–
CS(=O)(=O)c1cccc(CNc2nc(Nc3ccc4c(c3)CCC(=O)N4)ncc2C(F)(F)F)c1,0%,43%,3%,0%,8%,4%,–
Cl.O=C(Nc1ccc(Oc2ccc3[nH]c(NC(=O)c4ccco4)nc3c2)cc1)Nc1cc(C(F)(F)F)ccc1F [GW683134],99.2%,0%,65%,74%,39%,0%,–
COc1cccc(-c2nc(-c3ccccc3)[nH]c2-c2ccncc2)c1 [SB-610250],5%,0%,98.2%,32%,44%,0%,–
CCn1cnc2c(NCc3ccccc3)ncnc21 [SKF-96418],0%,30%,0%,0%,0%,0%,–
Cc1ccccc1CC(=O)N1CCc2cc(-c3cn(C)c4ncnc(N)c34)ccc21 [GSK2603346],0%,0%,0%,0%,27%,0%,–
CC(C)c1nc(-c2cccc(NS(=O)(=O)c3c(F)cccc3F)c2)c(-c2ccnc(Nc3ccc(N4CCOCC4)nc3)n2)s1.Cl [GSK1723980],98.6%,0%,27%,10%,0%,0%,–
NCCC(NC(=O)c1cc(Br)c(-c2ccnc3[nH]ccc23)s1)c1ccccc1.O=C(O)C(F)(F)F.O=C(O)C(F)(F)F (stereo not drawn) [GSK1307810],10%,0%,8%,0%,21%,0%,–
COC(=O)Nc1nc2ccc(Oc3ccc(NC(=O)Nc4cc(C(F)(F)F)ccc4F)cc3)cc2[nH]1.Cl [GW654607],98%,0%,88%,70%,65%,9%,–
Cl.Cl.NC(CNC(=O)c1cc(Br)c(-c2ccnc3[nH]ccc23)s1)c1ccccc1 (stereo not drawn) [GSK1322949],11%,0%,23%,0%,14%,50%,–
COc1cc(Nc2nccc(N3CCC(NC(=O)Nc4ccc5c(c4)OCO5)C3)n2)cc(OC)c1OC (stereo not drawn) [GSK1379766],34%,0%,0%,0%,24%,0%,–
CC(=O)Nc1cn2nc(Oc3cccc(NC(=O)c4cccc(C(F)(F)F)c4)c3)ccc2n1,98.6%,0%,32%,28%,0%,34%,–
CC(C)c1nc(-c2ccc(F)c(NS(=O)(=O)c3c(F)cccc3F)c2)c(-c2ccnc(Nc3ccc(N4CCOCC4)nc3)n2)s1 [GSK1804250],98.3%,0%,96%,38%,57%,1%,–
CN(C)c1ncnc2nc[nH]c12 [SKF-31736],0%,7%,7%,0%,0%,2%,–
O=C(Nc1c(F)cccc1F)c1cc(C(=O)c2ccccc2F)c[nH]1 [GSK1326180],0%,0%,–,15%,0%,7%,47%
COc1cccc(NC(=O)NCCNc2ccnc(Nc3ccc(F)cc3)n2)c1 [GSK1379879],34%,17%,0%,0%,59%,0%,–

Structure (SMILES),%Inh [1],%Inh [2],"%Inh [3, 7]",%Inh [4],%Inh [5],%Inh [6],%Inh ([3]; 1 µM)
N#Cc1cnc2cc(-c3cnc(CNCCN4CCOCC4)s3)ccc2c1Nc1ccc(Oc2ccccc2)cc1 [GW664114],95.6%,59%,0%,0%,37%,0%,–
O=C(Nc1n[nH]c2nc(-c3ccccc3O)ccc12)C1CC1 [SB-711880],0%,0%,0%,0%,0%,39%,–
CN1CCN(Cc2ccc(NC(=O)Nc3ccc(N(C)c4ccnc(Nc5ccc(CS(C)(=O)=O)cc5)n4)cc3)cc2)CC1.Cl [GW827654],21%,52%,0%,0%,0%,48%,–
O=C(O)C(F)(F)F.O=c1[nH]ccc2nc(N[C@@H]3CCNC3)nc(Nc3ccc4c(c3)S(=O)(=O)CC4)c12 [GSK2181306],0%,1%,0%,0%,44%,23%,–
Cl.Cl.NCC(NC(=O)c1cc(-c2cccnc2)c(-c2ccnc3[nH]ccc23)s1)c1ccccc1 (stereo not drawn) [GSK1323434],7%,0%,31%,0%,21%,32%,–
Cc1ccc(Nc2ccnc(Nc3ccc(C)c(F)c3)n2)cc1O.Cl [GW582868],2%,0%,0%,0%,30%,0%,–
CCOc1nccc(-c2c(-c3ccc(F)cc3)ncn2C2CCNCC2)n1 [SB-249175],15%,32%,99.3%,100%,4%,43%,–
CN(c1ccc2c(c1)nc(NCc1ccccc1)n2C)c1ccnc(Nc2ccc(CS(C)(=O)=O)cc2)n1.Cl [GW811603],4%,27%,2%,0%,27%,0%,–
O=C(O)C(F)(F)F.O=c1[nH]ccc2nc(N[C@@H]3CCNC3)nc(Nc3cc(Cl)cc(Cl)c3)c12 [GSK2188764],0%,1%,0%,0%,18%,23%,–
Nc1cccc(-c2ccc3c(N)n[nH]c3c2)c1 [GSK2193613],11%,0%,6%,0%,17%,45%,–
CN(C)CCNS(=O)(=O)c1ccc(-c2ccnc3[nH]ccc23)cc1 [GSK977620],83%,0%,0%,1%,39%,0%,–
COC(=O)Nc1nc2cc(Oc3ccc(NC(=O)Nc4cccc(SC)c4)cc3)ccc2[nH]1.Cl [GW697999],96.3%,0%,54%,0%,28%,4%,–
CCNC(=O)/C=C/c1n[nH]c2cc(Sc3ccccc3C(=O)NC)ccc12,48%,0%,13%,11%,18%,16%,–
Fc1cc(Cl)ccc1Nc1ccnc2cc(-c3ccc(CN4CCSCC4)o3)ccc12 [GW560106],52%,0%,35%,0%,36%,0%,–
COc1cccc(C2=C(Nc3cccc(O)c3)C(=O)NC2=O)c1 [SB-390771],38%,5%,0%,0%,45%,18%,–
COc1ccc(C)c(Nc2ccnc(Nc3ccc(-c4cnc[nH]4)cc3)n2)c1.Cl [GW784041],92.4%,0%,0%,14%,11%,42%,–
CN(c1ccc(NC(=O)Nc2cccc(Cl)c2)cc1)c1ccnc(N)n1.Cl [GW830707],0%,0%,0%,6%,0%,0%,–
Cc1ccc(NC(=O)c2ccc(Cl)c(Cl)c2)cc1-c1ccc(C(=O)Nc2ccncc2)cc1 [GSK1398460],49%,0%,0%,12%,24%,0%,–
COc1cccc2c(-c3ccncc3)c(-c3ccc(F)cc3)nn12 [GW468513],16%,9%,99.9%,82%,34%,0%,–
Cc1ccc(C)c(NC(=O)Nc2ccc(C)c(-c3ccc(C(=O)Nc4ccncc4)cc3)c2)c1 [GSK1398473],70%,0%,0%,0%,38%,0%,–
Cc1cccc(Nc2nc(NCCN)ncc2C(N)=O)c1 [GSK1292139],0%,74%,45%,0%,24%,0%,–
N#CC1(c2cccc(C(=O)Nc3cccc(Oc4ccc5nc(NC(=O)C6CC6)sc5n4)c3)c2)CC1,90%,0%,40%,36%,0%,26%,–
Cl.N#CCc1ccc(Nc2nccc(Nc3ccc(Oc4ccccc4)cc3)n2)cc1 [GW639905],45%,0%,0%,0%,5%,0%,–
Nc1ncc(-c2ccc3nccc(-c4ccncc4)c3c2)cc1S(=O)(=O)N1CCCCC1 [GSK1693850],22%,0%,0%,0%,36%,22%,–
CC(C)NCC(Cc1ccccc1)NC(=O)c1cc(Br)c(-c2ccnc3[nH]ccc23)s1.Cl.Cl (stereo not drawn) [GSK1383281],73%,0%,0%,0%,16%,0%,–

Structure (SMILES),%Inh [1],%Inh [2],"%Inh [3, 7]",%Inh [4],%Inh [5],%Inh [6],%Inh ([3]; 1 µM)
Cn1cc(-c2cnc(N)c3c(-c4ccc5c(c4)CCN5C(=O)Cc4ccccc4)csc23)cn1 [GSK2593074],59%,0%,8%,1%,0%,14%,–
COc1ccc(NC(=O)c2ccoc2)cc1-c1ccc(C(=O)NCC2CC2)cc1 [GW810437],2%,36%,10%,1%,0%,0%,–
Cn1cc(-c2ccc3c(c2)CCN3C(=O)Cc2cc(F)cc(F)c2F)c2c(N)ncnc21 [GSK2634140],0%,0%,0%,0%,14%,2%,–
Cc1cccc(Nc2nc(N[C@H]3CCCC[C@H]3N)ncc2C(N)=O)c1.Cl [GSK986310],0%,92.9%,0%,0%,45%,0%,–
Cc1nn2c(=O)cc(N3CCO[C@H](C)C3)nc2n1Cc1cccc(Cl)c1Cl [GSK2373693],15%,0%,66%,0%,15%,0%,–
O=C1NC(=O)C(c2ccccc2Cl)=C1Nc1cccc(Cl)c1 [SB-342409],21%,0%,0%,0%,28%,0%,–
CC(C)(C)c1ccc(C(=O)Nc2cn3cc(-n4ccnc4)ccc3n2)cc1,7%,0%,11%,9%,21%,0%,–
Cc1ccc(O)cc1Nc1ccnc2cc(-c3ccc(CN4CCCCC4)o3)ccc12 [GW557777],75%,0%,15%,6%,0%,18%,–
CNc1nccc(-c2ccc3c(N)n[nH]c3c2)n1 [GSK2206003],22%,0%,6%,0%,22%,25%,–
CCNc1nccc(-c2c(-c3ccc(F)cc3)ncn2C2CCN(C)CC2)n1,7%,0%,99.8%,63%,0%,36%,–
CN(c1ccc(F)c(NC(=O)c2cccc(OC(C)(C)C#N)c2Cl)c1)c1ccc2nc(NC(=O)C3CC3)sc2n1,64%,0%,70%,6%,0%,37%,–
CN(C)CCOc1ccc(-c2cc(-c3ccc(Cl)c(O)c3)c(-c3ccncc3)[nH]2)cc1.Cl.Cl [SB-684387],20%,20%,54%,70%,19%,23%,–
COC(=O)Nc1nc2ccc(Oc3ccc(CC(=O)Nc4cc(C(F)(F)F)ccc4F)cc3)cc2[nH]1 [GW680903],91.6%,38%,6%,0%,47%,0%,–
CN(c1ccc(NC(=O)N2CCN(CCCN3CCOCC3)CC2)cc1)c1ccnc(Nc2ccc(CS(C)(=O)=O)cc2)n1.Cl [GW830899],5%,0%,9%,0%,0%,41%,–
Cn1cc(-c2ccc3c(c2)CCN3C(=O)Cc2cc(F)cc(C(F)(F)F)c2)c2c(N)ncnc21 [GSK2635225],11%,0%,0%,0%,46%,0%,–
COc1cc(Nc2ccnc3cc(-c4ccncc4)ccc23)cc(OC)c1OC.Cl [GW494610],49%,8%,52%,66%,2%,0%,–
COc1cc(Nc2nccc(N3CCC(NS(=O)(=O)c4ccc(NC(C)=O)cc4)CC3)n2)cc(OC)c1OC [GSK1379825],64%,5%,0%,52%,11%,0%,–
Nc1ncc(-c2cn[nH]c2)c2scc(-c3ccc4c(c3)CCN4C(=O)Cc3ccccc3)c12 [GSK2593067],50%,4%,0%,0%,15%,0%,–
CCn1c(-c2nonc2N)nc2c(-c3ccccc3)ncc(OCCCN)c21.O=C(O)C(F)(F)F.O=C(O)C(F)(F)F [GSK260205],0%,0%,99.5%,65%,26%,2%,–
Cc1ccc(NC(=O)c2ccnc(N3CCCCC3)c2)cc1-c1ccc(C(=O)NCC2CC2)cc1 [GW775610],21%,0%,99.9%,100%,2%,62%,–
CSc1ccc(NC2=C(c3ccc(Cl)cc3)C(=O)NC2=O)cc1 [SB-317658],28%,0%,0%,12%,11%,0%,–
COc1ccc(C2=C(Nc3cccc(O)c3)C(=O)NC2=O)cc1 [SB-390766],7%,0%,23%,0%,94.4%,0%,–
Cc1ccc(O)cc1Nc1ccnc2ccc(C(C)(C)C)cc12 [GW856805],0%,15%,1%,16%,0%,41%,–
COc1cccc(CC(=O)N2CCc3cc(-c4cn(C)c5ncnc(N)c45)ccc32)c1 [GSK2608899],0%,0%,0%,0%,48%,0%,–
